{
  "source": "paper PMC7819943",
  "about": "“Rice protein-binding microarrays: a tool to detect cis-acting elements near promoter regions in rice”",
  "note": "In all, about 39,000 sequences were measured (“fluorescence intensity (a.u.)”: median about 4,300, highest 2% from about 39,000 on). This is one part of a sample in which the highest values are shown more often than they occur.",
  "data": [
    {"target": "T1, OsSMF1 (Oryza sativa, UniProt Q6ZLB0 1-436)", "T1 sequence": "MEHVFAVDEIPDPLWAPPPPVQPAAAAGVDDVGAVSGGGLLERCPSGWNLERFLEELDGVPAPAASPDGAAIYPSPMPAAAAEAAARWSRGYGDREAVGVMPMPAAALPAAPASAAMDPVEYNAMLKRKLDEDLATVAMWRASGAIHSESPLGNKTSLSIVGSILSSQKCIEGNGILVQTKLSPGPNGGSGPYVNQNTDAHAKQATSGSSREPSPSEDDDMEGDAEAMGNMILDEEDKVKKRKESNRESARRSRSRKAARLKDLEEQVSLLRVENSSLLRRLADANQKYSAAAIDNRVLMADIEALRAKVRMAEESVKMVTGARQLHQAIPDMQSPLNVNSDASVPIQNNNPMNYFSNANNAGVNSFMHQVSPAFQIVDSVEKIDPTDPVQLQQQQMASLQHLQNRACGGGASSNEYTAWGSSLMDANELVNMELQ", "assay": "protein-binding microarray (RPBM); PBS, 2% BSA, 51.3 ng/ul salmon testes DNA, 50 uM zinc acetate, 200 nM TF, 25 C, 1 h; high values mean tight binding", "conditions": "protein: recombinant; tags: N-terminal polyhistidine and DsRed monomer fusion (pET32a); chain copies: 2; label: CyDye5-dUTP incorporated in the synthesized complementary strand; 3' TTTTT single-stranded linker to array surface; dsDNA, one strand shown", "summary_of_the_method": "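For the binding signal, per-feature fluorescence intensity was read in arbitrary units on an Axon 4000B scanner. Before scanning, a 2% BSA-blocked custom Agilent array made double-stranded with Cy5-dUTP was washed after 1 h at 25 °C with 200 nM protein and 50 µM zinc acetate. The proteins were Ni–NTA-purified transcription factors with N-terminal polyhistidine and DsRed fusions, expressed in E. coli BL21-CodonPlus.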", "values": [
      {"sequence": "CTCGTGGGGACGACGCTGGTGTCCGTGTACTGCAAGTGCGCGGAGTCACCTAGTGCAG", "binding signal": "4060 fluorescence intensity (a.u.)"},
      {"sequence": "CCGTCTTTTCTTTCTTCACGCCAGCGTCGCCGTGGTCAAGCGGAGTCACCTAGTGCAG", "binding signal": "3650 fluorescence intensity (a.u.)"},
      {"sequence": "AATTTACAAGGTAAAATTTTATACCACCTTATATACTTTGCGGAGTCACCTAGTGCAG", "binding signal": "4160 fluorescence intensity (a.u.)"},
      {"sequence": "TGGTCACTGCAGCAGGTTCAGGACAAAGCAACCTGTTTCTCGGAGTCACCTAGTGCAG", "binding signal": "3600 fluorescence intensity (a.u.)"},
      {"sequence": "GCGTACGGCTGCCTAATGCAGAGCCTGACGTGGCGAGCTGCGGAGTCACCTAGTGCAG", "binding signal": "17400 fluorescence intensity (a.u.)"},
      {"sequence": "GGGCTCCCAGTATAGCTTAGGTTGATTTAATTATGGTTAACGGAGTCACCTAGTGCAG", "binding signal": "49500 fluorescence intensity (a.u.)"},
      {"sequence": "GTTTAATGGGTTGATGTGGCATGCTTACATATAGGTTTTACGGAGTCACCTAGTGCAG", "binding signal": "5830 fluorescence intensity (a.u.)"},
      {"sequence": "CGGACGTCCCACACGCTTGGTGTCACGACGAGAGGAACCTCGGAGTCACCTAGTGCAG", "binding signal": "3450 fluorescence intensity (a.u.)"},
      {"sequence": "GGGCTCATCTTCACCGTTGTCATTCAGTTATTCACATAAGCGGAGTCACCTAGTGCAG", "binding signal": "3360 fluorescence intensity (a.u.)"},
      {"sequence": "ACCAACGAACGGACGCTGTCATGTCACCTCTCTTAATCTTCGGAGTCACCTAGTGCAG", "binding signal": "3740 fluorescence intensity (a.u.)"},
      {"sequence": "CTCCAGCATCGCCACCGGGTCCCCGTACGGGTTCTTCGGGCGGAGTCACCTAGTGCAG", "binding signal": "3620 fluorescence intensity (a.u.)"},
      {"sequence": "TGCAGCCGCCGACGCGGCGCGCCGACGCGATCTGAAACCCCGGAGTCACCTAGTGCAG", "binding signal": "3940 fluorescence intensity (a.u.)"},
      {"sequence": "CAGAAAACAATAGTTATATTTAAGATGGGACGAATGGAGTCGGAGTCACCTAGTGCAG", "binding signal": "53100 fluorescence intensity (a.u.)"},
      {"sequence": "GGCGAGCGCGGCGGAGGAGCGGCGGCGGGCGAGCGCGGCGCGGAGTCACCTAGTGCAG", "binding signal": "8450 fluorescence intensity (a.u.)"},
      {"sequence": "CGCTGCGGGGAGTCGGCGCTTCGTCGGAGGCGGCGGGGCGCGGAGTCACCTAGTGCAG", "binding signal": "3230 fluorescence intensity (a.u.)"},
      {"sequence": "TTTGGTGCGAGCGAAATACCAGGATCTTTATACACATAGCCGGAGTCACCTAGTGCAG", "binding signal": "58000 fluorescence intensity (a.u.)"},
      {"sequence": "GCGGCTGAATTAATCTCCATCTGGCGAGCATCCACATCCTCGGAGTCACCTAGTGCAG", "binding signal": "52300 fluorescence intensity (a.u.)"},
      {"sequence": "AAAGCCTCGCCGCCATCTCTCTCCACCACCCAAAATTTCTCGGAGTCACCTAGTGCAG", "binding signal": "35600 fluorescence intensity (a.u.)"},
      {"sequence": "GGGATAGCAGGACACGTGTGTATAGCTGCTGCGCCTGCCTCGGAGTCACCTAGTGCAG", "binding signal": "9260 fluorescence intensity (a.u.)"},
      {"sequence": "GATGCACCACTGCTGCGTCGCACGTTCCACCCCATTCCACCGGAGTCACCTAGTGCAG", "binding signal": "3520 fluorescence intensity (a.u.)"},
      {"sequence": "ATTTGGTATGACTTGGCTTCAAACCAAGATGGTCCGGAGTCGGAGTCACCTAGTGCAG", "binding signal": "5390 fluorescence intensity (a.u.)"},
      {"sequence": "TTGTCCGATGTGGCAGTTGAGTCAGCATGAGACCCACGTACGGAGTCACCTAGTGCAG", "binding signal": "14200 fluorescence intensity (a.u.)"},
      {"sequence": "ACCCACACACCCACACCCACACGTCAAAGACCCACGGTTTCGGAGTCACCTAGTGCAG", "binding signal": "3160 fluorescence intensity (a.u.)"},
      {"sequence": "TTCGAGCAACTCTACCTGGATCCAGACCAACCCCAGTAGACGGAGTCACCTAGTGCAG", "binding signal": "50400 fluorescence intensity (a.u.)"},
      {"sequence": "AAATTTTAATACGTGTAGCATTGCTCCCGGTAATGTATTTCGGAGTCACCTAGTGCAG", "binding signal": "3700 fluorescence intensity (a.u.)"},
      {"sequence": "CTAAGGGTCTAAGAGATGATGCTGTGATGAGGTGGATCATCGGAGTCACCTAGTGCAG", "binding signal": "4840 fluorescence intensity (a.u.)"},
      {"sequence": "GGTGGCGGCGCGGGCCGGGCGGCGGCGGCGGCGGCGGCTCCGGAGTCACCTAGTGCAG", "binding signal": "40400 fluorescence intensity (a.u.)"},
      {"sequence": "GAGAGGACGAAGGGAAAGAGAGAGATGGTGATGACGTGGCCGGAGTCACCTAGTGCAG", "binding signal": "31600 fluorescence intensity (a.u.)"},
      {"sequence": "ATTTTATTATTCTTGCAGATCAAATTGCCACGTAAGCGTCCGGAGTCACCTAGTGCAG", "binding signal": "47800 fluorescence intensity (a.u.)"},
      {"sequence": "TCGTCGCCCACTGCCACCGCTGACGTCACCGCACTCTCGCCGGAGTCACCTAGTGCAG", "binding signal": "30500 fluorescence intensity (a.u.)"},
      {"sequence": "GACGACCTTGGCACCCAGCTTCCGTCACTCGCTCGCCGCGCGGAGTCACCTAGTGCAG", "binding signal": "3220 fluorescence intensity (a.u.)"},
      {"sequence": "TTTCCCCGGTGGATCGTGTTCGGACACGTCGCGGCCCCTCCGGAGTCACCTAGTGCAG", "binding signal": "6200 fluorescence intensity (a.u.)"},
      {"sequence": "GGTATTGCTGTATTTATTTTGGTGTGGTTGAGAGTCTAGTCGGAGTCACCTAGTGCAG", "binding signal": "4096 fluorescence intensity (a.u.)"},
      {"sequence": "TTCGTGTGCCTAGGAAAATGGTATCCAAACCCCTCAAAATCGGAGTCACCTAGTGCAG", "binding signal": "4190 fluorescence intensity (a.u.)"},
      {"sequence": "CTTCCATATATCCTTGTCACAAGCTAGCTCACAAAACTTCCGGAGTCACCTAGTGCAG", "binding signal": "4680 fluorescence intensity (a.u.)"},
      {"sequence": "CGGCTCCGCCGCACTTGCTCGGCCGTCCACGCCGGCACGGCGGAGTCACCTAGTGCAG", "binding signal": "3640 fluorescence intensity (a.u.)"},
      {"sequence": "GTTTGCGAGGAATAGCGGGAACGATCCGCGCCACCACGAACGGAGTCACCTAGTGCAG", "binding signal": "18000 fluorescence intensity (a.u.)"},
      {"sequence": "ACCTCCCCGACGGCGTCCGCGTGCCGCGCTCCACGCGCACCGGAGTCACCTAGTGCAG", "binding signal": "3460 fluorescence intensity (a.u.)"},
      {"sequence": "CTGCGCCATCCACGCCAAGCGCGTCACCATCATGCCCAAGCGGAGTCACCTAGTGCAG", "binding signal": "6140 fluorescence intensity (a.u.)"},
      {"sequence": "TTTAGATGGCGGTTTTGGCTGACGTGGCACATATGTGGCTCGGAGTCACCTAGTGCAG", "binding signal": "33100 fluorescence intensity (a.u.)"},
      {"sequence": "CTTGTGGCCGGCGCAGCCGCCGCACCCCTCCGACGTGTTCCGGAGTCACCTAGTGCAG", "binding signal": "5380 fluorescence intensity (a.u.)"},
      {"sequence": "TAGGGGAGCCTCGACACGACGCCGCTGGCGTGGCGCGTCCCGGAGTCACCTAGTGCAG", "binding signal": "9370 fluorescence intensity (a.u.)"}
    ]}
  ]
}
